# Source: PubChem (The Scripps Research Institute Molecular Screening Center)
# Fam108B inh: Fam108B inhibition, counter-screen for RBBP9 inhibitors. recombinant Fam108B, FP-Rh probe fluorescence polarization. inhibition, % at 9.51 µM. 300,000 tested, 0.33% active. AID 1947;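 active = inhibition above the screen mean inhibition plus 3 SD, computed separately per campaign, cut at about 18% in these data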;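 note: inhibitors lower polarization as less probe binds the enzyme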
# PME-1 primary: blocks human protein phosphatase methylesterase 1; 320,000 tested, 0.53% active; inhibition, % at 5.9 µM; recombinant PME-1, FP-Rh probe fluorescence polarization; Q9Y570;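 active = inhibition above the campaign mean of all compounds plus 3 SD, cut at about 26% in these data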;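 note: competitive labeling of PME-1 active site by serine hydrolase directed probe; 0% = PME-1 with DMSO and 100% = wells lacking PME-1 enzyme; inhibitors block probe labeling so polarization falls and inhibition rises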
# Target sequence (Q9Y570 whole entry, looked up): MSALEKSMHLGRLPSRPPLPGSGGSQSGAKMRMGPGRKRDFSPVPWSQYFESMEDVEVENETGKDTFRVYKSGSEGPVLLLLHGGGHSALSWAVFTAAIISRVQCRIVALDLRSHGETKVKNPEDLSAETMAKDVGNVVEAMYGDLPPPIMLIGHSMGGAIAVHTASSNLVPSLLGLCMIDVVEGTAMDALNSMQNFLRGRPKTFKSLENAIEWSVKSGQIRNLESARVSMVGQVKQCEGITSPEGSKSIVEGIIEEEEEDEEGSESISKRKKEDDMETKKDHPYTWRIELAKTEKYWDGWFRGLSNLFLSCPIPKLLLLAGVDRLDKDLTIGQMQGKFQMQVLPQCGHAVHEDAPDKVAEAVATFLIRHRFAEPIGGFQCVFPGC
# PAFAH2 inh: PAFAH2 (human) inhibition. Q99487. AID 492956. recombinant PAFAH2, FP-rhodamine activity probe, fluorescence polarization. 340,000 tested, 0.99% active. inhibition, % at 3.39 µM;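 active = inhibition above the mean over all tested compounds plus 3 SD, cut at about 30% in these data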;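 note: inhibitors block probe labeling of enzyme so polarization drops; 0% = enzyme with DMSO and 100% = wells lacking PAFAH2 protein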
# pPAFAH inh: pPAFAH (human) enzyme inhibition; Q13093; recombinant pPAFAH, FP-rhodamine probe fluorescence polarization; inhibition, % at 3.39 µM; 330,000 tested, 1.5% active; AID 463082;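 active = inhibition above the mean inhibition across the screen plus 3 SD, cut at about 25% in these data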;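 note: inhibitors block binding of the rhodamine activity-based probe so polarization drops; 0% = enzyme with DMSO and 100% = wells lacking pPAFAH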
# PAFAH1B2 inh: PAFAH1B2 (human) inhibition | P68402 | recombinant PAFAH1B2, FP-rhodamine activity probe, fluorescence polarization | inhibition, % at 3.39 µM | 340,000 tested, 1.2% active | AID 492953;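 active = inhibition above the mean of all tested compounds plus 3 SD, cut at about 24% in these data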;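 note: 0% = enzyme with DMSO and 100% = wells lacking PAFAH1B2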
# PAFAH1B3 FP inh: blocks human PAF acetylhydrolase 1B catalytic subunit 3. Q15102. recombinant PAFAH1B3, FP-rhodamine probe, fluorescence polarization. inhibition, % at 3.39 µM. 340,000 tested, 0.28% active. AID 492972;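 active = inhibition above the screen-wide average of all tested compounds plus 3 SD, cut at about 25% in these data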;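 note: 0% = enzyme with DMSO only and 100% = wells lacking PAFAH1B3 protein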
# Target sequence (Q15102 whole entry, looked up): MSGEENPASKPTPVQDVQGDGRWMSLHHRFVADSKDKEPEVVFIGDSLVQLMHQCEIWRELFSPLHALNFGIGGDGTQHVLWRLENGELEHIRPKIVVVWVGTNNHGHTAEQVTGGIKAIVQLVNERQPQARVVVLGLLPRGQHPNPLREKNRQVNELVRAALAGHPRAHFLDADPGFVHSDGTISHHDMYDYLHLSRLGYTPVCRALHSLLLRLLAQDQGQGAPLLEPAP
# An asterisk follows results filed as active; nt = no result shown. Most compounds without a hit are left out; they make up all but 2.9% or so of the library.
SMILES,Fam108B inh,PME-1 primary,PAFAH2 inh,pPAFAH inh,PAFAH1B2 inh,PAFAH1B3 FP inh
O=C(Cc1ccc(Cl)cc1)Nc1ccc(Cl)cn1,1,-3,-8,0,6,6
Cc1ccc(NC(C)c2cc(Cl)ccc2O)cc1 (stereo not given),5,2,-4,0,28*,2
O=C(CSc1nccc(-c2cccs2)n1)Nc1ccc(Cl)cc1,-2,-6,-12,-2,5,12
COc1ccc(S(=O)(=O)N2CCN(C(=S)NCCc3ccccc3)CC2)cc1,-1,13,1,-4,27*,3
COc1ccc2c(Cl)c(C(=O)N/N=C/c3cccnc3)sc2c1,-2,-6,-3,-1,5,8
COc1ccc(C(=O)OCC(=O)Nc2ncc([N+](=O)[O-])s2)cc1OC,nt,-8,40*,24,9,30*
Cc1ccc(SCC(=O)N=C2NC(=O)CS2)cc1,-1,1,-1,6,26*,-1
O=[N+]([O-])c1cc(S(=O)(=O)Nc2ccccc2)ccc1N1CCN(c2ccc(O)cc2)CC1,8,11,7,30*,0,12
Cc1c(C)c2cc(Cl)c(O)c(CN(C)C)c2oc1=O,2,0,0,0,0,3
COc1ccccc1CNC(=O)CN1C(=O)NC2(CCCCCCC2)C1=O,nt,nt,4,4,1,8
CCNc1nc(Oc2ccc(OC)cc2)cc(C(F)(F)F)n1,5,-8,7,33*,-2,8
O=C(O)c1cc(O)ccc1NC(=O)C(c1ccccc1)c1ccccc1,0,-10,-1,12,24*,7
Cc1cc(=O)oc2c3c(cc(OCC(=O)NCc4ccccc4)c12)OC(C)(C)CC3,-4,1,20,33*,10,15
CCOc1ccc(C2C(C#N)=C(N)Oc3cc(O)ccc32)cc1OCC (stereo not given),-4,-2,0,9,1,1
CCOC(=O)c1c(C)[nH]c(C2=NNC(=Nc3ccc(OCC)cc3)SC2)c1C,7,28*,-5,9,3,13
CC(=NNC(=O)c1ccncc1)c1ccccc1O,nt,nt,-2,nt,4,10
Cc1ccc2c(CC(=O)NNC(=O)c3ccccc3O)coc2c1,0,-5,9,15,21,9
Cc1onc(-c2ccc(Cl)cc2)c1-c1ccnc(SCC(=O)Nc2ccc(C(C)C)cc2)n1,-15,-20,-17,0,30*,-13
Cc1ccc2nc(COC(=O)c3cnccn3)cc(=O)n2c1,nt,nt,-1,0,-2,8
CC1CCN(S(=O)(=O)c2ccc(N=NC3=C(O)CC(C)(C)CC3=O)cc2)CC1,6,-5,-7,3,45*,3
Cc1cccc(OCC(=O)N/N=C/C=C/c2ccco2)c1,-3,6,5,30*,0,-3
Cn1c(=O)[nH]c(=O)c2c1nc(NC1CCCCC1)n2Cc1ccccc1,6,-8,2,3,7,5
CC1=NN(c2ccc(C)c(C)c2)C(=O)C1C(c1cccc(O)c1)C1C(=O)N(c2ccc(C)c(C)c2)N=C1C (stereo not given),10,34*,9,14,9,-2
O=C(NCCc1ccccc1)C1CCCN(C(=O)Nc2ccc(F)cc2)C1 (stereo not given),2,-3,1,2,-4,2
O=S(=O)(Nc1ccccc1)c1ccc(NS(=O)(=O)c2c(F)cccc2F)cc1,1,8,1,28*,15,6
SMILES,Fam108B inh,PME-1 primary,PAFAH2 inh,pPAFAH inh,PAFAH1B2 inh,PAFAH1B3 FP inh
COC(=O)C1=C(C(=O)OC)[C@@H]2Nc3ccccc3[C@@]23C[C@@H](C(=O)OC)N(C(=O)c2ccco2)C3=N1,-1,0,3,3,-2,6
COc1ccc(/C=C/c2ccc3c(Br)ccc(O)c3n2)cc1,0,12,4,11,1,0
Cc1cccc(OCCNS(=O)(=O)c2ccc(Cl)cc2)c1,nt,-3,3,6,24*,-3
NC(=S)N/N=C/c1ccc(-c2ccccc2)o1,-4,5,-1,12,-1,-4
O=[N+]([O-])c1nn(-c2ccccc2)[n+]([O-])c1N1CCN(c2ccccc2F)CC1,2,-1,-6,4,-2,-7
Cc1ccccc1CSc1nnc(NC(=O)C2COc3ccccc3O2)s1 (stereo not given),0,-2,6,2,5,1
O=C(O)c1cc(N/N=C2/CC(c3ccccc3)Oc3ccccc32)ccc1Cl (stereo not given),1,8,17,34*,2,7
N#CC(=C(O)COC(=O)CCCNC(=O)c1ccc(Cl)cc1)c1nc2ccccc2[nH]1,nt,nt,7,nt,13,7
Cc1cc(C)n(-c2ccc(C(=O)Nc3cccnc3)cc2)n1,-3,-1,-3,3,5,0
C/C(=N\NC(=O)c1cccc(N/N=C(\C)c2cc(O)ccc2O)c1)c1cc(O)ccc1O,30*,4,9,32*,9,16
COc1cccc(CN2CCNC(=O)C2CC(=O)N(C)C2CCCCC2)c1 (stereo not given),1,5,9,3,5,2
CCOC(=O)N1CCC2(CC1)C(C#N)=C(N)Oc1n[nH]c(CSc3ccc(C)cc3)c12,2,8,2,6,27*,3
Oc1ccc(Br)cc1C=Nc1ccc2c3c(cccc13)CC2,6,0,6,28*,5,13
CCN(Cc1ccccc1)C(=O)COc1cc(=O)n(CC)c2ccccc12,5,7,4,6,7,2
Cc1cc(NC(=S)N(Cc2ccc(Br)cc2)Cc2ccc(C(=O)O)cc2)ccc1Cl,-3,-1,2,4,32*,5
CN(CCC1CCOCC1)C(=O)C1CCC(=O)N(CCc2cccc(F)c2)C1 (stereo not given),-3,-4,-5,5,1,11
O=C(c1ccc(S(=O)(=O)Nc2ccccc2)cc1)N1CCCC1,1,-2,0,17,1,4
Cc1ccccc1-c1cc2nc(C)c(Cl)c(=O)n2[nH]1,-2,-6,4,2,4,14
COc1ccc(OC)c(S(=O)(=O)CC(=O)c2cc3ccc(OC)cc3oc2=O)c1,2,2,5,18,2,11
O=C(Cc1ccccc1)c1ccccc1C(=O)N1CCCCC1,-8,-2,5,5,3,5
